Source: PubChem BioAssay (NCI)
About 83,000 compounds went through this panel and 20% of them were active in at least one assay; those are over-represented in the sample as a whole.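 Growth was measured after 48 h exposure to one concentration of compound in 96-well plates. Values under 10 count as active.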 A number with no mark means an inactive call. The source made the active and inactive calls.

Assays:
Test in all cases: NCI-60 one-dose screen, 48 h (100 = growth as untreated, 0 = no growth, -100 = all killed)
Settings in all cases: 10 µM
[1] = system: HOP-92 NSCLC
[2] = system: 786-0 renal
[3] = system: SN12C renal
[4] = system: UO-31 renal
[5] = system: TK-10 renal
[6] = system: ACHN renal
[7] = system: A498 renal
[8] = system: CCRF-CEM leukemia
[9] = system: RPMI-8226 leukemia
[10] = system: OVCAR-8 ovarian
[11] = system: OVCAR-4 ovarian
[12] = system: SK-OV-3 ovarian
[13] = system: IGROV1 ovarian
[14] = system: NCI/ADR-RES ovarian
[15] = system: BT-549 breast
[16] = system: MDA-MB-435 melanoma
[17] = system: MCF7 breast
[18] = system: HCT-116 colon
[19] = system: HCC-2998 colon
[20] = system: KM12 colon

SMILES | growth [1] | growth [2] | growth [3] | growth [4] | growth [5] | growth [6] | growth [7] | growth [8] | growth [9] | growth [10] | growth [11] | growth [12] | growth [13] | growth [14] | growth [15] | growth [16] | growth [17] | growth [18] | growth [19] | growth [20]
CC12OOC(C)(OO1)C2CCC(=O)OCCNc1ccnc2cc(Cl)ccc12 (stereo not drawn) | -27.2% (active) | -29.3% (active) | 84.3% | -97.2% (active) | 66.3% | -93.8% (active) | 109% | 9.26% (active) | 8.42% (active) | 68% | -39.8% (active) | 95.9% | 39.7% | 53.2% | 93.1% | 31.3% | 24.2% | 0.954% (active) | 88.5% | 60.6%
Cc1ccc2[nH]c(=S)n(-c3ccc(F)cc3)c(=O)c2c1 | 77.2% | 91.4% | 92.2% | 82.7% | 102% | 101% | 98.3% | 86.3% | 91.5% | 103% | 104% | 122% | 106% | 103% | 93.7% | 104% | 95% | 96.3% | 111% | 103%
CCC[Se]C(=O)c1ccc(C(=O)[Se]CCC)s1 | -57.8% (active) | 2.15% (active) | -75% (active) | -55.5% (active) | -79.8% (active) | -63.3% (active) | -64.9% (active) | 13.6% | -5.8% (active) | -51.1% (active) | 55.6% | -31.1% (active) | -67.3% (active) | -53.9% (active) | -86.4% (active) | -61% (active) | -34.6% (active) | -56% (active) | -8.78% (active) | 5.4% (active)
COC(=O)C[C@](O)(CCC(C)C)C(=O)O[C@@H]1C(OC)=C[C@]23CCCN2CCc2cc4c(cc2[C@H]13)OCO4 | -19.4% (active) | -46.8% (active) | -26.7% (active) | – | -23.8% (active) | -25.1% (active) | -46.5% (active) | -12% (active) | -30.2% (active) | -62.9% (active) | -42.4% (active) | -25.6% (active) | -29.3% (active) | -29.7% (active) | -42% (active) | -84% (active) | -19.4% (active) | -27.5% (active) | -89.9% (active) | -20.8% (active)
O=C(/C=C/c1ccccc1)c1nc2ccccc2n1Cc1ccc(F)cc1 | -28.4% (active) | -88.3% (active) | -5.26% (active) | -78.5% (active) | -14.3% (active) | -55% (active) | 106% | -23.7% (active) | -38% (active) | 4.71% (active) | 47.7% | 64.9% | -32.9% (active) | -49.6% (active) | -65% (active) | -29.3% (active) | -32.7% (active) | -87.4% (active) | -95.8% (active) | -41.3% (active)
O=C(/C=C/c1ccc(Br)cc1)c1nc2ccccc2n1Cc1ccc(Br)cc1 | -11.1% (active) | -81.3% (active) | 8.28% (active) | -66.4% (active) | 23.8% | -38.2% (active) | 82.7% | 10.3% | -9.14% (active) | -18% (active) | 35.5% | 79.1% | -18% (active) | -38.2% (active) | -66.2% (active) | -38.5% (active) | 3.68% (active) | -80.9% (active) | -89.6% (active) | 22.5%
CC[C@]12C=CCN3CC[C@@]4(c5ccc(OC)cc5N(C)[C@H]4[C@@](O)(C(=O)OC)[C@@H]1OC(=O)CCC[P+](C1CCCCC1)(C1CCCCC1)C1CCCCC1)[C@@H]32 | -43.8% (active) | -16.3% (active) | -40.5% (active) | 76.8% | -48.6% (active) | 32% | 21.8% | -40.9% (active) | -43.4% (active) | 1.19% (active) | 17.7% | -7.72% (active) | -85.9% (active) | 100% | -97.4% (active) | -80.1% (active) | -72.2% (active) | 0.156% (active) | -92.6% (active) | -63.4% (active)
O=C(NCCCCC(c1ccc(F)cc1)c1ccc(F)cc1)Nc1ccc([N+](=O)[O-])c(C(F)(F)F)c1 | -36.2% (active) | -15% (active) | 7.2% (active) | 0% (active) | 10% | -2.96% (active) | -9.75% (active) | -38.8% (active) | -39.3% (active) | 5.42% (active) | 11.5% | -33% (active) | 15.4% | -4.02% (active) | -28% (active) | -21.3% (active) | 1.44% (active) | -58.2% (active) | 7.86% (active) | 2.48% (active)
N#C[Se]CC(=O)Nc1cccc(C(F)(F)F)c1 | -69.3% (active) | -54% (active) | -78.1% (active) | -84.2% (active) | -79.8% (active) | -38% (active) | -69.6% (active) | 22.5% | 10.2% | -49.9% (active) | 36.8% | 14% | -64.5% (active) | -60.8% (active) | -90.2% (active) | -18.1% (active) | 6% (active) | -66.8% (active) | 54.7% | 41.5%
C=CC[Se]C(=O)c1cncc(C(=O)[Se]CC=C)c1 | -18% (active) | -97.3% (active) | -95.6% (active) | -98.4% (active) | -20.3% (active) | -12.9% (active) | 29.9% | -39.9% (active) | -42.2% (active) | -87.3% (active) | -62.8% (active) | -92.2% (active) | -92% (active) | -70.2% (active) | -94.9% (active) | -62.9% (active) | -42.7% (active) | -86.4% (active) | -92.6% (active) | -73.1% (active)
COc1ccc(OC)c(/C=C/C(=O)c2nc3ccccc3n2Cc2ccc(F)cc2)c1 | -11% (active) | -57.7% (active) | 4.76% (active) | -43.9% (active) | 13.1% | -48.2% (active) | 116% | -18.5% (active) | -36.8% (active) | 3.97% (active) | 37.9% | 50.2% | -7.29% (active) | -41.5% (active) | -58.2% (active) | -46.9% (active) | 2.95% (active) | -91.1% (active) | -93.6% (active) | -20.9% (active)
COc1cc(OC)c(S(=O)(=O)N(CCCl)CCCl)cc1C(=O)/C=C/c1cc(OC)c(OC)c(OC)c1 | 9.15% (active) | -59.7% (active) | 8.6% (active) | -93.9% (active) | 3.84% (active) | 2.37% (active) | -0.926% (active) | 1.08% (active) | -24.3% (active) | 9.85% (active) | 23.2% | 9.62% (active) | 0.296% (active) | 4.75% (active) | -84.7% (active) | -31.5% (active) | -39.2% (active) | -87.7% (active) | -91.1% (active) | -61.2% (active)
CN(C)CCc1cn(C2CCC2)c2cccc(O)c12 | – | 50% | 68% | 47.8% | 103% | 84.6% | 95% | 56.6% | 24.4% | 96.6% | 86.6% | 92.9% | 84.2% | 74.3% | 68.1% | 45.9% | 22.4% | 31.6% | -46.1% (active) | 76.1%
COc1cc(OC)c(/C=C/C(=O)c2nc3ccccc3n2Cc2ccc(F)cc2)c(OC)c1 | 50.2% | 85% | 77.3% | 82.7% | 109% | 75.2% | 130% | 64.5% | 78.4% | 79.7% | 56.7% | 88.2% | 101% | 78.2% | 77.8% | 83.5% | 56.1% | 74.8% | 105% | 91.4%
C=CCN=C([Se])NC(=O)c1ccc2c(c1)OCO2 | 151% | 85.8% | 81.5% | 115% | 120% | 111% | 82.5% | 87.1% | 105% | 61.1% | 108% | 45.1% | 75.6% | 60.3% | 104% | 96.6% | 102% | 43.6% | 92.4% | 41.1%
C=CC[Se]C(=O)c1ccc(C(=O)[Se]CC=C)s1 | -29.9% (active) | -96.3% (active) | -55.8% (active) | -98.1% (active) | -80% (active) | -45.6% (active) | -5.42% (active) | -12% (active) | -26.8% (active) | -80.5% (active) | -67.6% (active) | -95.2% (active) | -78.9% (active) | -23.1% (active) | -92.3% (active) | -82.8% (active) | -55.4% (active) | -77.9% (active) | -85.7% (active) | -85.1% (active)
